In PubChem BioAssay one finds inhibition data, which are given here for nine compounds.

A number with no mark means an inactive call. Active and inactive are the calls of the source. Unless noted, no stated cut-off is given here; in the data, active means inhibition above about 44%; inactive means the rest.

Test [1] can be described thus: StAR promoter reporter inhibitors, counter-screen for LRH-1 inverse agonist project, cell-based, luminescence, high throughput (AID 651611; in the data active means inhibition above about 28%). The settings on record: StAR promoter luciferase reporter counterscreen, at 3.6 µM, hits give high values. Background: A counterscreen serves to expose hits that act by an unwanted route or on another target.
The target in test [2] is Nuclear receptor subfamily 5 group A member 2 (Homo sapiens) (UniProt O00482). In words: NR5A2 activity suppression in reporter cells – cell-based, luminescence, confirmation (AID 651613; in the data active means inhibition above about 42%;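 further: HEK293T cells co-transfected with LRH-1 and StAR promoter luciferase reporter; 0% = vehicle wells and 100% = parental cells lacking receptor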). The conditions noted are these: cell-based LRH-1 luciferase reporter, inverse agonism; at 3.6 µM; hits give high values. (In general: A reporter such as luciferase makes a cellular process visible.)
Sequence of Nuclear receptor subfamily 5 group A member 2 (Homo sapiens) (O00482 whole entry, looked up): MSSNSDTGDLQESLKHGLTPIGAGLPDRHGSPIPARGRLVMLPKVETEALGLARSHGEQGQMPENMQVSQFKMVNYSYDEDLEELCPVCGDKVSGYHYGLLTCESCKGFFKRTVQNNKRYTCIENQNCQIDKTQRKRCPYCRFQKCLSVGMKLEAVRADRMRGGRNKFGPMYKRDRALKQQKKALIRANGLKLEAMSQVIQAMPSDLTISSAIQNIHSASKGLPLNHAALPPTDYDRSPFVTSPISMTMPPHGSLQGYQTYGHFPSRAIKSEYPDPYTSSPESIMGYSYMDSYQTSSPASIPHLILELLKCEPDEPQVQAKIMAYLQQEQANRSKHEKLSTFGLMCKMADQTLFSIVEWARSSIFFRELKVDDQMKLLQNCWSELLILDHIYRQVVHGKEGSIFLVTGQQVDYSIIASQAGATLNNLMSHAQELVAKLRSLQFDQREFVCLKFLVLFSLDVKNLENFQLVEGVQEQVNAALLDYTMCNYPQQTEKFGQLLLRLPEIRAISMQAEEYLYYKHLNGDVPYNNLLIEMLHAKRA

For test [3], the target named is Steroidogenic factor 1 (Homo sapiens) (UniProt Q13285). In words: inverse agonism at SF1 nuclear receptor – cell-based, luminescence, high throughput, counter-screen for LRH-1 inverse agonist project (AID 651614).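 Further: cells cotransfected with StAR promoter reporter and SF1 expression vector; 0% = vehicle on cells with receptor and 100% = vehicle on cells lacking receptor.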 The settings on record: cell-based SF1 luciferase reporter, at 3.6 µM, hits give high values.
Sequence of Steroidogenic factor 1 (Homo sapiens) (Q13285 whole entry, looked up, the tested form may be a part): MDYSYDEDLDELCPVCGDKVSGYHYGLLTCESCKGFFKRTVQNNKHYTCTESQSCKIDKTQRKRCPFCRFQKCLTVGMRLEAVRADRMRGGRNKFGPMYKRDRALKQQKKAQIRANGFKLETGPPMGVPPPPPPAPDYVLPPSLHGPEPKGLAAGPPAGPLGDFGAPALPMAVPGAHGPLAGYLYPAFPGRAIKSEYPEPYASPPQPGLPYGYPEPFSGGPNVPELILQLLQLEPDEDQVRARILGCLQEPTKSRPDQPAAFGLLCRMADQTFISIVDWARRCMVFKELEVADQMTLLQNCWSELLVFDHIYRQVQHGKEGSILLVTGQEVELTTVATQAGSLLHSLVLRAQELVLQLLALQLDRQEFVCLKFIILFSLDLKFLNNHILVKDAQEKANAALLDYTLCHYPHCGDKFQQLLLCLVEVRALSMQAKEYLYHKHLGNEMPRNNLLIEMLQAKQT
A short description of test [4]: compounds suppressing VP16-driven luciferase signal – cell-based, luminescence, high throughput, counter-screen for LRH-1 inverse agonist project (AID 651615; in the data active means inhibition above about 33%). The settings on record: Gal4-VP16 luciferase reporter cells, at 3.6 µM, hits give high values.

As to `O=C(Nc1ccc([N+](=O)[O-])cc1)c1cccc([N+](=O)[O-])c1`, the inhibition in test [1] is 8.52%; in test [2] it was 65.6% (active); in test [3], 64.5% (active); in test [4] it was -15.3%.

For `CC(Cl)C(=O)Nc1ncc(C(F)(F)F)cc1Cl` (stereo unspecified), the inhibition was 13.3% in test [1], 58.9% (active) in test [2], 51.3% (active) in test [3] and -7.63% in test [4].

As to `Cc1ccc(NC(=O)CSc2nc3[nH]c(=O)cc(O)c3s2)c(Br)c1`, the inhibition in test [1] is 5.79%; in test [2] it was 56.3% (active); in test [3] it was 46.5% (active); in test [4], -1.62%.

`CC(C)CC1(C)NC(=O)N(CC(=O)Nc2ccc3c(c2)OCCO3)C1=O` (stereo unspecified): the inhibition is 16.7% in test [1], 54.2% (active) in test [2], 53% (active) in test [3] and 7.91% in test [4].

In the case of `CCN1CCN(c2ccc(S(=O)(=O)N3CCCCC3)cc2NC(=O)/C=C/c2ccc([N+](=O)[O-])cc2)CC1`, the inhibition in test [1] is 0.06%; in test [2] it was 61.8% (active); in test [3] it was 49.4% (active); in test [4], 3.5%.

Regarding `CC(=O)N1CCN(c2ccc(NCc3ccc(C)cc3)cc2)CC1`, the inhibition in test [1] is 1.04%; in test [2], 34.2%; in test [3], 33.7%; in test [4] it was 1.11%.

For `COc1cccc(NC(=O)c2oc3ccccc3c2NC(=O)C2CC2)c1`, the inhibition was -5.29% in test [1], 50.6% (active) in test [2], 47.1% (active) in test [3] and -8.83% in test [4].

As for `O=C(COc1ccc(S(=O)(=O)N2CCCC2)cc1Cl)NCc1ccc2c(c1)OCO2`, the inhibition is 26.1% in test [1], 34% in test [2], 32.6% in test [3] and 2.14% in test [4].

On to `CC(=O)Nc1ccc(NC(=O)COC(=O)Cc2c[nH]c3ccccc23)cc1`, for which the inhibition was 18.8% in test [1], 67.4% (active) in test [2], 53.8% (active) in test [3] and -15.3% in test [4].

Broadly, the inhibition is the relative decrease from the control value, in per cent.
